Measured values as given in PubChem BioAssay (NCI).
Compounds without any hit were thinned out: in the full panel of roughly 83,000, 20% have a hit.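 Values shown are percent growth following 48 h exposure of cells in 96-well plates to a single concentration of compound; below 10 was considered active.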 Values without a mark were called inactive. Activity calls are given as the source filed them.

Experiments:
Assay in all cases: NCI-60 one-dose screen, 48 h (100 = growth as untreated, 0 = no growth, -100 = all killed)
Conditions in all cases: 10 µM unless noted
DU-145 prostate = tested on: DU-145 prostate
K-562 leukemia = tested on: K-562 leukemia
MALME-3M melanoma = tested on: MALME-3M melanoma
MDA-MB-231 breast = tested on: MDA-MB-231 breast
RXF 393 renal = tested on: RXF 393 renal
SF-268 CNS = tested on: SF-268 CNS
SF-295 CNS = tested on: SF-295 CNS
SF-539 CNS = tested on: SF-539 CNS
UACC-257 melanoma = tested on: UACC-257 melanoma
M14 melanoma = tested on: M14 melanoma
HCT-15 colon = tested on: HCT-15 colon
HT29 colon = tested on: HT29 colon
SNB-75 CNS = tested on: SNB-75 CNS
SNB-19 CNS = tested on: SNB-19 CNS
U251 CNS = tested on: U251 CNS
PC-3 prostate = tested on: PC-3 prostate
SK-MEL-5 melanoma = tested on: SK-MEL-5 melanoma
UACC-62 melanoma = tested on: UACC-62 melanoma
LOX IMVI melanoma = tested on: LOX IMVI melanoma
SK-MEL-28 melanoma = tested on: SK-MEL-28 melanoma

SMILES	growth (DU-145 prostate)	growth (K-562 leukemia)	growth (MALME-3M melanoma)	growth (MDA-MB-231 breast)	growth (RXF 393 renal)	growth (SF-268 CNS)	growth (SF-295 CNS)	growth (SF-539 CNS)	growth (UACC-257 melanoma)	growth (M14 melanoma)	growth (HCT-15 colon)	growth (HT29 colon)	growth (SNB-75 CNS)	growth (SNB-19 CNS)	growth (U251 CNS)	growth (PC-3 prostate)	growth (SK-MEL-5 melanoma)	growth (UACC-62 melanoma)	growth (LOX IMVI melanoma)	growth (SK-MEL-28 melanoma)
Oc1ccc(C#CCOc2ccccc2)cc1CNCCN(Cc1ccccn1)Cc1ccccn1	28.6%	8.65% (active)	25.2%	47%	16%	13%	4.52% (active)	11.3%	15.4%	6.22% (active)	4.51% (active)	25.5%	25.6%	20.7%	7.44% (active)	27.7%	1.89% (active)	9.83% (active)	3.51% (active)	32.9%
O=C(CSc1nc2ccccc2[nH]1)Nc1cccc(Cl)c1	101%	100%	97.2%	76.5%	114%	97.1%	104%	103%	117%	105%	109%	112%	81.6%	91.4%	104%	99.3%	104%	87.6%	99.6%	106%
Cc1nc2ccccc2n1CC1C(=O)NC(=O)NC1=O	117%	94.8%	106%	114%	123%	106%	102%	100%	101%	110%	106%	107%	94.1%	98.5%	99.4%	103%	100%	103%	100%	108%
COc1ccc(C2C(C#N)=C(N)Oc3c2sc2c(C)cccc32)cc1 (stereo not given)	22.4%	6.98% (active)	62.5%	16.6%	-11.7% (active)	49.6%	3.47% (active)	-16.8% (active)	72.1%	8.58% (active)	9.6% (active)	6.72% (active)	-4.52% (active)	26.3%	25.4%	11.3%	29%	19.3%	17.2%	57.1%
COc1ccc(/C=C/c2c(C(=O)/C=C/c3ccc(Cl)cc3)c(C)nc3ccccc23)cc1	13.8%	9.27% (active)	28%	34.1%	-18.6% (active)	58.7%	42.2%	14.4%	38.8%	14.7%	-0.536% (active)	13.6%	50.6%	25%	19.4%	29.2%	39.2%	33.7%	-62.2% (active)	23.8%
NS(=O)(=O)c1ccc(-n2nc(-c3ccc(Cl)cc3)c3ccccc3c2=O)cc1	111%	84.2%	182%	87.9%	98.8%	98.1%	97.3%	89.4%	116%	103%	94.5%	97.1%	79.2%	85.6%	103%	75.3%	90.3%	89.2%	83.6%	117%
NCCOc1ncccc1/C=C1\c2ccccc2-c2ccc(C(F)F)cc21	13.1%	16.5%	61.6%	35.3%	61.5%	54.3%	53.7%	49.3%	102%	64.5%	28.8%	48.9%	53.2%	40.4%	35.9%	50.9%	58.2%	68.2%	12.3%	82%
O=C(/C=C/c1sc(Cl)nc1Cl)c1ccc(F)cc1	92%	10%	79.3%	81.5%	93.3%	92.8%	95.7%	66.8%	95.9%	78.4%	31.2%	84.5%	92.5%	90.8%	40.4%	88.5%	93.6%	93.3%	0.0946% (active)	97.2%
Cc1cc(Cl)ccc1NS(=O)(=O)c1ccc(-c2cnc(C3CC3)o2)cc1	21%	9.89% (active)	68%	26.2%	16.2%	47%	16.9%	-19.1% (active)	69.4%	10.2%	14.1%	5.04% (active)	-2.31% (active)	22.8%	24.8%	26.6%	20.4%	26.7%	22.4%	49.1%
C#C[C@]1(O)CC[C@H]2[C@@H]3CC=C4c5sc(Nc6cc(F)ccc6F)nc5CC[C@]4(C)[C@H]3CC[C@@]21C	-30.6% (active)	4.14% (active)	-19.9% (active)	-20.6% (active)	-58.5% (active)	0.557% (active)	-41.9% (active)	-88.7% (active)	0.483% (active)	-22.1% (active)	-28.4% (active)	8.03% (active)	-28.6% (active)	6.38% (active)	-15.2% (active)	-8.02% (active)	13.2%	-36.2% (active)	-77.7% (active)	-44.9% (active)
N#Cc1c(-c2ccc(Cl)cc2)nc2c(c(-c3ccccc3)nn2-c2ccccc2)c1-c1ccc(O)cc1	50.8%	8.36% (active)	61.5%	36.5%	-27% (active)	46.6%	1.71% (active)	11.2%	85.2%	38.3%	27.2%	91.8%	42.6%	65%	34%	12%	56.3%	53.6%	26.5%	56.4%
CCCCCCNC(=O)Oc1ccc(/C(=C(\C)c2ccc(Cl)cc2)c2ccc(OCCN(CC)CC)cc2)cc1	73.5%	2.67% (active)	49.3%	65%	49.7%	62%	84.9%	72.3%	6.29% (active)	-4.87% (active)	1.93% (active)	-14.2% (active)	77.2%	74.5%	41.7%	56.7%	51.9%	73.3%	44.2%	66%
CC(=O)N1CCN(c2ccc(OCC3CO[C@](Cn4ccnc4)(c4ccc(Cl)cc4Cl)O3)cc2)CC1 (stereo not given in full)	105%	56.6%	77.4%	77.5%	80.6%	96%	97.6%	91%	83.7%	83.8%	75%	80.6%	79.6%	97.2%	87.4%	76.5%	14.5%	57.2%	91.6%	106%
Cc1ccc2sc3c(NCCN)nc4ccccc4c3c(=O)c2c1	64.1%	0.362% (active)	102%	41.7%	89.8%	74.5%	105%	70.8%	108%	86.7%	29%	10.8%	77.2%	81%	49.7%	79.5%	95.6%	99.4%	15.6%	111%
